# Screens (PubChem)
# NCOA2 inhibitor = human SRC2 (NCOA2) inhibition. Q15596. inhibition, % at 9 µM. AID 651957. hit rate 0.17% among 370,000. HEK293 GAL4-SRC2 luciferase reporter, luminescence;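 active = inhibition above the mean inhibition of all tested compounds plus 3 SD, set per campaign, cut at about 52% in these data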;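 note: 0% = DMSO treated cells and 100% = cells given Gossypol at 36 µM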
# GalR3 antagonist = human GalR3 antagonism | O60755 | HEK293 GalR3-CNG cAMP membrane potential fluorescence; galR3 body fused to GalR1 C-terminus | inhibition, % at 3 µM | hit rate 0.44% among 360,000;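 active = inhibition above the screen-wide average plus 3 SD, cut at about 13% in these data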;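 note: forskolin and galanin both at EC90 stimulate the cells; cAMP rise reported by CNG channel membrane potential dye signal; 0% = forskolin plus galanin with DMSO and 100% = forskolin alone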
# NR5A2 inv ag = suppresses constitutive activity of human LRH-1. inhibition, % at 3.6 µM. O00482. AID 602396. HEK293T StAR-luciferase reporter, LRH-1 transfected, 24 h. hit rate 0.13% among 360,000;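 active = inhibition above the mean inhibition of all tested compounds plus 3 SD, cut at about 73% in these data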;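 note: 0% = DMSO wells and 100% = reporter-only cells lacking LRH-1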
# Target sequence (O00482 whole entry, looked up): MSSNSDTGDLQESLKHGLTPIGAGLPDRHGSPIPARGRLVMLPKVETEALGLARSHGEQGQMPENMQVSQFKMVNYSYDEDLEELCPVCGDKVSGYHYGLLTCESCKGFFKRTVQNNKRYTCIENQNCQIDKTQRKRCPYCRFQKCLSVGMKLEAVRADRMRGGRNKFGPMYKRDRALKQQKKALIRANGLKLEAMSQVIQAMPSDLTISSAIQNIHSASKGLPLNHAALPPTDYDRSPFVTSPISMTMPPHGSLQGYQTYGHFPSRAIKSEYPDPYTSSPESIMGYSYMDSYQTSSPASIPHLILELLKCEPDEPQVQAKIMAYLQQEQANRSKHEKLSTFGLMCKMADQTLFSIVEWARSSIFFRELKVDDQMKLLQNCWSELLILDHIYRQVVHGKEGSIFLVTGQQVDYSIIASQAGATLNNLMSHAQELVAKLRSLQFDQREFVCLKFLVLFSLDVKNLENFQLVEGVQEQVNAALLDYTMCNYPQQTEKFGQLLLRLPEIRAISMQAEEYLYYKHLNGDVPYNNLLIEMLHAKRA
# NR2F2 inh = NR2F2 (human) inhibition, primary screen. inhibition, % at 8.6 µM. HEK293T NGFI-A luciferase reporter, luminescence. AID 686940. hit rate 0.7% among 370,000;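 active = inhibition above a per-plate cutoff, mean inhibition of test wells between control levels plus 3 SD, cut at about 38% in these data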;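 note: cells cotransfected with COUP-TFII expression vector driving the NGFI-A reporter; 0% = median of COUP-TF2 test wells and 100% = reporter-only cells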
# NCOA3 inh = human NCOA3 inhibition | Q9Y6Q9 | HEK293 GAL4-SRC3 luciferase reporter, luminescence | inhibition, % at 3.6 µM | hit rate 0.17% among 360,000 | AID 588352;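 active = inhibition above a per-campaign cutoff, the mean of all compounds plus 3 SD, cut at about 60% in these data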;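 note: 0% = DMSO-treated cells and 100% = gossypol-treated cells at 36 µM; higher means less SRC3-driven luciferase light from the GAL4 reporter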
# SRC1 inh = inhibitors of human steroid receptor coactivator 1 (SRC1) | Q15788 | HEK293 GAL4-SRC1 luciferase reporter, luminescence | inhibition, % at 3.6 µM | hit rate 0.12% among 360,000 | AID 588354;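 active = inhibition above the campaign mean plus 3 SD, with each screening campaign given its own cutoff, cut at about 60% in these data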;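 note: 0% = DMSO treated cells and 100% = gossypol at 36 µM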
# GalR3 antag conf = confirmation of human galanin receptor 3 antagonists. shares compounds with GalR3 antagonist. inhibition, % at 3 µM. AID 652245. HEK293 GalR3 CNG cAMP biosensor, membrane potential fluorescence; galR3 fused to GalR1 carboxy tail; challenged with forskolin and galanin at EC90. hit rate 59% among 1,600;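 active = inhibition above the primary screen's cutoff, the mean inhibition of all screened compounds plus 3 SD, cut at about 13% in these data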;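 note: 0% = forskolin plus galanin and 100% = forskolin alone with DMSO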
# HEK-CNG parental = acts as nonspecific agonist in parental HEK-CNG cells. activation, % at 3 µM. HEK293-CNG parental cells, cAMP membrane potential fluorescence; normalised: DMSO wells 0%, forskolin wells 100%. hit rate 10% among 1,600. shares compounds with GalR3 antagonist; in the data active = activation above about 1.3%
# Starred values were filed as active, the others as inactive; x = no result shown. Compounds with a hit are over-represented: about 1.1% of the library has one in this group of screens.
SMILES,NCOA2 inhibitor,GalR3 antagonist,NR5A2 inv ag,NR2F2 inh,NCOA3 inh,SRC1 inh,GalR3 antag conf,HEK-CNG parental
O=C(NNC(=S)NC(=O)c1ccccc1[N+](=O)[O-])c1ccccc1O,15,31*,10,-1,8,0,-4,0
COc1cc2c3c(c1)C(C)CC(C)(C)N3C(=O)C2=O (configuration not stated),13,22*,22,15,0,24,23*,1
CCCCOCCCNC(=O)C[C@@H]1C(=O)N2CCCC3=C2[C@@]1(C(=O)OC)CCCC3,3,x,x,-6,x,x,x,x
COc1cc(-c2cnc3c(NC=O)cc(-c4ccccc4)cn23)cc(OC)c1OC,0,-2,32,-69,10,-38,x,x
OCc1cc(C(O)CNCCCCCCOCCCCc2ccccc2)ccc1O (configuration not stated),-32,19*,-22,-48,-13,-16,32*,9.1*
CCN(CC)S(=O)(=O)c1ccc(/C=C/C(=O)O)cc1,23,-3,0,3,3,1,x,x
COc1ccc(N(CC(=O)Nc2ccccc2C)S(=O)(=O)c2c(C)[nH]c(=O)[nH]c2=O)cc1,-1,14*,7,12,16,2,-6,0
CC(C)CN1C(=O)[C@]2(CC(=O)N(C)C2c2ccccc2)c2cc(-n3cc(CCc4ccccc4)nn3)ccc21 (some centres not stated),1,x,x,-14,x,x,x,x
CCCCOCCCNC(=O)C[C@H]1C(=O)N(Cc2ccc(OC)cc2)C2=CCCC[C@@]21C(=O)OCC,-27,x,x,6,x,x,x,x
Cc1nc2sc(C(=O)c3ccccc3)c(N)c2c(C)c1C,1,13*,-4,-14,-17,-14,2,0
CCOC(=O)[C@]12CCCCC/C=C\1N(Cc1ccc(OC)cc1)C(=O)[C@H]2CC(=O)NCCCOC,-21,x,x,4,x,x,x,x
N#CCSc1nc(N)c(C#N)c(C2CCCCC2)c1C#N,-14,72*,11,-47,13,-10,88*,0
COc1ccc(/C=C/C(=O)c2cc3cccc(OC)c3oc2=O)cc1,-12,24*,0,10,11,-11,9,0
Cc1ccc(-c2nc3ncccn3c2NC(=O)Nc2ccc(F)cc2)cc1,6,x,x,-5,x,x,x,x
CC1CCCc2sc3nc(N4CCN(CCO)CC4)n4ncnc4c3c21 (configuration not stated),-6,22*,4,-28,-33,-45,43*,1.9*
COC(=O)CCn1nnc(-c2cccs2)n1,-4,-4,6,2,3,-30,x,x
CCc1onc(C)c1C(=O)Nc1ccc2c(c1)OCO2,7,x,6,-2,3,9,5,0
S=C(Nc1ccccc1Cl)OCCN1CCCC12CCC(c1ccccc1)CC2 (configuration not stated),x,x,x,14,x,x,x,x
COc1ccc(Nc2nc(Cl)nc(NCCO)n2)cc1,-13,20*,15,-3,2,-6,-1,0
COc1cccc(/C=C2\SC(=S)N(CCC(=O)N3CCCCC3CCO)C2=O)c1 (configuration not stated),17,-8,-15,-6,15,-10,x,x
CCc1ccc(NC(=O)c2n[nH]c(=O)c3ccccc23)cc1,-52,15*,-40,-38,-43,-108,4,0
CCCOc1ccc(Br)cc1/C=N/NC(=O)c1cc(OC)c(OC)c(OC)c1,29,-1,8,9,11,-46,x,x
O=c1cc(-c2ccccc2)nc(SCCOc2ccccc2Cl)[nH]1,-23,13*,-15,-2,0,0,1,1
Cc1ccc(S(=O)(=O)C(NC(=O)c2ccccc2)=C(Cl)Cl)cc1,52,3,3,17,-1,-1,x,x
CN1CCN(c2ccc(NC(=O)COc3ccccc3Cl)cc2)CC1,-8,3,2,-14,6,-16,x,x
SMILES,NCOA2 inhibitor,GalR3 antagonist,NR5A2 inv ag,NR2F2 inh,NCOA3 inh,SRC1 inh,GalR3 antag conf,HEK-CNG parental
O=C(c1cccs1)N1CCOCC1,6,13*,2,2,4,5,7,0
COC(=O)[C@H](CC(C)C)N1Cc2nnn(Cc3ccc(C)cc3)c2-c2cc(F)ccc2S1(=O)=O,3,x,x,4,x,x,x,x
COc1ccccc1NC(=O)CCCc1nc(-c2ccc(OC)c(OC)c2)no1,5,23*,-1,1,-2,-77,16*,0
COc1cc(C#Cc2c(-c3ccccc3OC)oc3ccccc23)cc(OC)c1,-22,13*,6,-8,-18,9,6,0
COc1ccc(/C=C2\CC3(OC(=O)c4ccc(F)cc4)CCCN2C3)cc1 (configuration not stated),2,x,x,-3,x,x,x,x
CCCn1nc(C(=O)NNC(=O)CCCOc2ccc(OC)cc2)c2ccccc2c1=O,3,58*,19,-16,1,-22,44*,0
Cc1ccccc1NC(=O)c1cc(S(=O)(=O)N2CCOCC2)ccc1F,3,14*,8,-7,-5,-22,2,0
CCOC(=O)C1(Cc2cccc(OC)c2)CCN(CCO)CC1,-21,18*,0,7,-16,-3,9,1
O=Cc1cn(CC(=O)N2CCCCCC2)c2ccccc12,-32,19*,-3,-10,3,-10,6,0
COc1ccc(/C=C2\SC(=N)N(c3ccc(F)cc3)C2=O)cc1OC,2,18*,19,-4,8,-14,17*,1
CCN1/C(=C2\SC(=S)N(Cc3ccccc3)C2=O)Sc2ccccc21,-22,-2,-14,5,-9,-2,x,x
Cc1nc(N2CCOCC2)c2c(C)c(C(=O)Nc3ccccc3Cl)sc2n1,-8,2,-8,15,9,10,x,x
CCCC(=O)OCCNc1cc(Sc2nc3ccccc3[nH]2)c2nonc2c1[N+](=O)[O-],-7,26*,5,15,13,0,35*,0
C[C@@H]1OC(C2CCCCC2)N(C)[C@H]2C[C@H]3c4[nH]c5cccc(-c6cccc(F)c6)c5c4CCN3C(=O)[C@@H]12 (some centres not stated),-4,x,x,2,x,x,x,x
CC(C)OCCCNC(=O)C1CCC(CNS(=O)(=O)c2ccc(Cl)cc2)CC1 (configuration not stated),6,-1,7,-27,17,4,x,x
